According to the supplement of paper PMC12340641:
Structures can show the parent of a compound that is named as a salt.

Columns and labels:
[1] = target: IKZF1 (dCK*-IKZF1 fusion in HEK293FT) (UniProt Q13422); experiment: inhibition of IKZF1 HTRF signal (DMSO = 0%, pomalidomide 10 uM = 100%); higher = lower IKZF1 protein level; conditions: compound concentration: 5 uM, overnight (~20 h)
In short: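 Percent inhibition of IKZF1 signal was calculated per plate with vehicle and a reference degrader as anchors. The anchors were 0% for vehicle and 100% for the degrader, applied to background-subtracted 665/620 nm time-resolved FRET ratios from a commercial HTRF total-IKZF1 kit. Signal came from HEK293FT cells stably expressing an IKZF1 fusion, treated overnight at 37 °C with 5 μM compound in single wells of 384-well plates.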

HEK293FT dCK*-only = experiment: relative growth in counter assay (no AraC = 100%, AraC + DMSO = 0%); higher = more growth rescue independent of IKZF1; conditions: compound concentration: 5 uM; AraC concentration: 0.3 uM; overnight pretreatment + 4 days AraC
In short: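 Nuclei were counted by imaging after Hoechst 33342 staining on day 5, in HEK293FT cells (300/well, 384-well) expressing only an engineered kinase construct. Compound at 5 μM went in 2 h after seeding, followed after overnight at 37 °C by a nucleoside suicide substrate at 0.3 μM plus medium for 4 days. Per plate, wells lacking suicide substrate defined 100% and those with substrate plus vehicle defined 0%.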

HEK293FT dCK*-IKZF1 = experiment: relative growth recovery (pomalidomide 10 uM = 100%, DMSO = 0%); higher = more growth rescue (IKZF1 fusion degradation); conditions: compound concentration: 5 uM; AraC concentration: 0.3 uM; overnight pretreatment + 4 days AraC
In short: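 HEK293FT cells stably expressing a dCK*-IKZF1 fusion (300/well, 384-well) received 5 μM compound 2 h after seeding. After overnight at 37 °C they received a nucleoside suicide substrate at 0.3 μM plus medium for 4 days. On day 5, Hoechst 33342-stained nuclei were counted by whole-well imaging. Growth recovery was normalised per plate to a reference degrader (100%) and vehicle (0%); values are means of duplicates run on different days.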

Sequence of IKZF1 (dCK*-IKZF1 fusion in HEK293FT) (Q13422 whole entry, looked up, the tested form may be a part): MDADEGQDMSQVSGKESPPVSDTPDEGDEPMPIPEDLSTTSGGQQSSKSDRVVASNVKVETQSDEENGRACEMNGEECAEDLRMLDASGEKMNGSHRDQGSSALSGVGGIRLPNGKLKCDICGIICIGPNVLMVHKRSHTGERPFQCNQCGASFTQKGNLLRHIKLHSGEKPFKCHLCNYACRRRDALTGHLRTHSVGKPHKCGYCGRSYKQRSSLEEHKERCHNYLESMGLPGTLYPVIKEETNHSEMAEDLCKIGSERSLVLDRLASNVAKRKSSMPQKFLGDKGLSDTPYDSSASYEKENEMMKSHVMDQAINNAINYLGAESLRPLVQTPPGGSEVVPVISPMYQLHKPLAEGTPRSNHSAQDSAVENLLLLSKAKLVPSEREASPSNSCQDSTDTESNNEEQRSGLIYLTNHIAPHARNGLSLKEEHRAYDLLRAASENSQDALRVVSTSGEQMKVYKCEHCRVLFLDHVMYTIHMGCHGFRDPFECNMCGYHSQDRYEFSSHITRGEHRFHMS

Row | SMILES | inhibition of IKZF1 HTRF signal [1] | relative growth in counter assay (HEK293FT dCK*-only) | relative growth recovery (HEK293FT dCK*-IKZF1)
1 | C=C1C(=O)O[C@@H]2C[C@@]3(C)CCC[C@H](C)C3=C[C@H]12 [alantolactone] | -31.2% | -28% | -7.37%
2 | CO[C@H]1O[C@@H]2O[C@@]3(C)CC[C@H]4[C@H](C)CC[C@@H]([C@H]1C)[C@@]24OO3 [Artemether] | -2.04% | -7.46% | -4.6%
3 | FC(F)(F)c1ccccc1-c1cc(C(F)(F)F)c2[nH]c(C3=NOC4(CCCCC4)C3)nc2c1 | 28.1% | -7.93% | -3.06%
4 | COC(=O)Nc1ccc(-c2nc(N3CCOCC3)c3cnn(C4CCN(C(=O)OC)CC4)c3n2)cc1 | 8.25% | -9.33% | -2.33%
5 | COc1cc([C@@H]2c3cc4c(cc3[C@@H](O[C@@H]3O[C@@H]5CO[C@@H](C)O[C@H]5[C@H](O)[C@H]3O)[C@H]3COC(=O)[C@H]23)OCO4)cc(OC)c1O [Etoposide] | -29.2% | -34.7% | -12.5%
6 | COCCOC(=O)C1=C(C)NC(C)=C(C(=O)OC(C)C)C1c1cccc([N+](=O)[O-])c1 (stereo unspecified) | -29.4% | -11.4% | 6.1%
7 | O=C(O)c1cc(N=Nc2ccc(O)c(C(=O)O)c2)ccc1O [Olsalazine Na] | -197% | 1.54% | -1.08%
8 | Clc1ccc(C(Cn2ccnc2)OCc2ccc(Sc3ccccc3)cc2)c(Cl)c1 (stereo unspecified) [Fenticonazole nitrate] | -51.2% | -4.73% | 0.87%
9 | CC(C)(C#N)c1ccc(N2C(=O)OCc3cnc4ccc(-c5cnc6ccccc6c5)cc4c32)cc1 | 17.1% | 3.56% | -2.14%
10 | O=C1c2ccccc2C(Cc2ccncc2)(Cc2ccncc2)c2ccccc21 | -38.8% | -4.37% | 5.88%
11 | COc1ccc(NC(=O)c2ccc(-c3ccc(-c4noc(C)n4)cc3C)cc2)cc1N1CCN(C)CC1 | -35.8% | -19.7% | 1.76%
12 | Oc1cc(CNC(=S)/C=C/c2cc(O)c(O)c(Br)c2)cc(O)c1O | -32.2% | -34.9% | -11.9%
13 | COC(=O)C1=C(C)NC(C)=C(C(=O)OC/C=C/c2ccccc2)C1c1cccc([N+](=O)[O-])c1 (stereo unspecified) [Pranidipine] | 13.9% | -3.72% | -0.3%
14 | CCCNC(=O)NS(=O)(=O)c1ccc(Cl)cc1 | -35.8% | -2.41% | 1.51%
15 | COc1ccc(-c2ccc3c(N4CCOCC4)nc(N4C[C@@H](C)O[C@@H](C)C4)nc3n2)cc1CO | 14.5% | -14% | -6.47%
16 | CN(C)CCCN1c2ccccc2Sc2ccc(Cl)cc21 [Chlorpromazine HCl] | -4.4% | -6.37% | -2.69%
17 | CC(C)/N=c1/cc2n(-c3ccc(Cl)cc3)c3ccccc3nc-2cc1Nc1ccc(Cl)cc1 [Clofazimine] | 6.09% | 3.02% | -0.03%
18 | Clc1ccc(CSC(Cn2ccnc2)c2ccc(Cl)cc2Cl)cc1 (stereo unspecified) | -35.5% | -4.03% | -1.39%
19 | COc1cc(C(=O)NS(=O)(=O)c2ccccc2C)ccc1Cc1cn(C)c2ccc(NC(=O)OC3CCCC3)cc12 [Zafirlukast] | -43.3% | -15.2% | -5.17%
20 | O=C(Nc1cccc(Cl)c1)Nc1ncc(CCNc2ncnc3ccsc23)s1 [SNS-314 methanesulfonate] | -27% | -30.3% | -6.71%
21 | Cc1c(S(=O)(=O)O)oc2c1C(=O)C(=O)c1c-2ccc2c1CCCC2(C)C [sodium-tanshinone-ii-a-sulfonate] | 20.9% | 4.38% | -1.25%
22 | CCC(=O)O[C@@H]1CC(=O)O[C@H](C)C/C=C/C=C/[C@H](O)[C@H](C)C[C@H](CC=O)[C@H](O[C@@H]2O[C@H](C)[C@@H](O[C@H]3C[C@@](C)(O)[C@@H](OC(=O)CC)[C@H](C)O3)[C@H](N(C)C)[C@H]2O)[C@H]1OC [Midecamycin] | -31.7% | -8.86% | -1.26%
23 | C=CC(=O)c1ccc2ccccc2c1 [JAK3-inhibitor-V] | -28.5% | -15.1% | 0.695%
24 | CN(C)CCCN1c2ccccc2Sc2ccc(C(F)(F)F)cc21 | -28.3% | 6.11% | 1.67%
25 | COc1ccc(CN2C(=O)C(=O)c3cc(OC(F)(F)F)ccc32)cc1 | -14.2% | -33.6% | -11.5%
26 | COC1=C(OC)C(=O)C(CCCCCCCCCCO)=C(C)C1=O | 41.8% | -5.9% | -2.21%
27 | Cc1ncsc1-c1ccc(CNC(=O)[C@@H]2C[C@@H](O)CN2C(=O)[C@@H](NC(=O)COCCOCCOCCOc2ccc(-c3ccc4ncnc(Nc5ccc(OCc6cccc(F)c6)c(Cl)c5)c4c3)cc2)C(C)(C)C)cc1 | 13.3% | 18% | 4.09%
